From PubChem BioAssay AID1159580 (chemical genetic matrix, 2015)
Hit rate of the full screen: of about 5,500 compounds, about 2,000 (36%) were called active. Another 18% or so got no clear call; they are omitted. Cut-off read from the data, not from the text of the source: active = normalized growth mostly below about 0.91 (no sharp cut-off); inconclusive = no clear call, values can overlap the other calls; inactive = mostly above about 0.92. The list shows a part of the results.

Assay: chemical genetic growth profiling, strain panel (AID 1159580);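 note: tested at 20 µM; growth read once vehicle control cultures reached saturation at 30 °C; 1 = growth at the plate median or of vehicle wells; lower values mean less growth of the strain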
Conditions: S. cerevisiae deletion strains, growth OD
[1] = locus YHR030C, strain SLT2, hits give low values
[2] = locus YHR079C, strain IRE1, hits give low values
[3] = locus YJL095W, strain BCK1, hits give low values
[4] = locus YJR066W, strain TOR1, hits give low values
[5] = locus YLR113W, strain HOG1, hits give low values
[6] = locus YNL183C, strain NPR1, hits give low values
[7] = locus YOR231W, strain MKK1, hits give low values
[8] = locus YPL256C, strain CLN2, hits give low values

Measured: normalized growth

CC(C)CC(NC(=O)CCN)C(=O)O (centres undefined)
inactive: [1] 0.976 | [2] 0.964 | [3] 0.974 | [4] 0.896 | [5] 0.986 | [6] 0.886 | [7] 0.993 | [8] 0.975

NCCCN=c1ccc2c3c1c(O)c1c(O)ccc(=O)c1c3[nH]n2CCNCCO
active: [8] 1.16 [resistant]
inactive: locus YAR019C, strain CDC15, hits give low values 0.984 | locus YBL105C, strain PKC1, hits give low values 0.977 | locus YBR135W, strain CKS1, hits give low values 0.986 | locus YBR136W, strain MEC1, hits give low values 0.97 | locus YBR160W, strain CDC28, hits give low values 0.982 | locus YDL017W, strain CDC7, hits give low values 0.976 | locus YDL028C, strain MPS1, hits give low values 0.976 | locus YDL101C, strain DUN1, hits give low values 0.969 | locus YDL108W, strain KIN28, hits give low values 0.978 | locus YDL132W, strain cdc53, hits give low values 0.979 | locus YDL214C, strain PRR2, hits give low values 0.993 | locus YDR052C, strain DBF4, hits give low values 0.976 | locus YDR054C, strain cdc34, hits give low values 0.974 | locus YDR226W, strain ADK1, hits give low values 0.984 | locus YDR477W, strain SNF1, hits give low values 0.977 | locus YER123W, strain YCK3, hits give low values 0.978 | locus YER133W, strain GLC7, hits give low values 0.977 | locus YFL009W, strain cdc4, hits give low values 0.982 | locus YFL029C, strain CAK1, hits give low values 0.986 | locus YFR003C, strain YPI1, hits give low values 0.973 | locus YFR019W, strain FAB1, hits give low values 0.948 | locus YFR028C, strain CDC14, hits give low values 0.981 | locus YGR040W, strain KSS1, hits give low values 0.977 | locus YGR052W, strain FMP48, hits give low values 0.984 | locus YGR092W, strain DBF2, hits give low values 0.688 | [1] 1.03 | [2] 1.01 | locus YHR082C, strain KSP1, hits give low values 1.05 | locus YHR205W, strain SCH9, hits give low values 0.916 | locus YIL147C, strain SLN1, hits give low values 0.969 | [3] 0.893 | locus YJL128C, strain PBS2, hits give low values 0.957 | locus YJL157C, strain FAR1, hits give low values 0.994 | locus YJR016C, strain ILV3, hits give low values 0.982 | locus YJR066W, strain TOR1 (second series), hits give low values 0.964 | [4] 1.01 | locus YKL048C, strain ELM1, hits give low values 0.94 | locus YKL067W, strain YNK1, hits give low values 0.983 | locus YKL101W, strain HSL1, hits give low values 0.957 | locus YKL193C, strain SDS22, hits give low values 0.971 | locus YKL203C, strain TOR2, hits give low values 1.01 | [5] 0.982 | locus YLR133W, strain CKI1, hits give low values 0.993 | locus YLR403W, strain SFP1, hits give low values 0.916 | locus YML070W, strain DAK1, hits give low values 0.956 | locus YMR001C, strain CDC5, hits give low values 0.984 | locus YMR205C, strain PFK2 (second series), hits give low values 1 | locus YMR277W, strain FCP1, hits give low values 0.975 | locus YNL006W, strain LST8, hits give low values 0.989 | locus YNL020C, strain ARK1, hits give low values 0.992 | locus YNL161W, strain CBK1, hits give low values 0.986 | [6] 1 | locus YNL207W, strain RIO2, hits give low values 0.975 | locus YNL222W, strain SSU72, hits give low values 0.995 | locus YNL307C, strain MCK1 (second series), hits give low values 0.82 | locus YOL078W, strain AVO1, hits give low values 0.971 | locus YOL136C, strain PFK27, hits give low values 0.965 | locus YOR061W, strain CKA2, hits give low values 0.874 | locus YOR119C, strain RIO1, hits give low values 1 | [7] 0.996 | locus YOR329C, strain SCD5, hits give low values 0.975 | locus YPL031C, strain PHO85, hits give low values 0.96 | locus YPL153C, strain RAD53, hits give low values 0.97 | locus YPL204W, strain HRR25, hits give low values 0.951 | locus YPL209C, strain IPL1, hits give low values 0.98 | locus YPR025C, strain CCL1, hits give low values 0.979 | locus YPR106W, strain ISR1, hits give low values 0.976 | locus YPR111W, strain DBF20, hits give low values 0.979 | strain NNK1, hits give low values 0.978 | strain TSCII, hits give low values 0.981
